Molecules are shown by their SMILES. Results filed as inconclusive are left out. Calls of active or inactive are those of the source. The call rests on the fitted dose curve; in most records, active means well fitted inhibition curve with a large enough effect; inconclusive means small, poorly fitted or top-dose-only effect; inactive means flat fitted curve, though single readings scatter.
On the % scale 0 is the no-effect control and ±100 the full control effect; potency means the concentration at half of the fitted maximal effect.

One assay concerns NIH3T3. The assay can be described thus: qHTS assay to identify novel small-molecules to repurpose for Merkel cell carcinoma treatment (AID 1296009). Further: nearly all actives have a fitted effect of over 60% in size. To be noted: MCC and control cell lines, CellTiter-Glo viability, 72 h; at 44.8 µM (top of the series) unless noted. The gist of the method:
(§1)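 72 hr, 37 degree celsius; NPC 8-pt / MIPE 11-pt dose response; compound pinned in DMSO; CellTiter-Glo, 10 min RT, luminescence; normalized to no-cell and DMSO controls.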
As to `C[C@@H]1CC[C@@]2(OC1)O[C@H]1C[C@H]3[C@@H]4CC[C@H]5C[C@@H](O)CC[C@]5(C)[C@H]4CC(=O)[C@]3(C)[C@H]1[C@@H]2C`, the outcome is “inactive [at 4.96 µM]”. Same read-out and setting: next, `CC(=O)CCC(=O)O`: “inactive”; `Cc1cc(O)cc2c1O[C@](C)(CCC[C@H](C)CCC[C@H](C)CCCC(C)C)CC2`: “inactive”.

The test system of the next assay is UISO. Described as above. To be noted: MCC and control cell lines, CellTiter-Glo viability, 72 h; series mostly up to 46 µM; activity change, negative = cytotoxicity: at the top concentration. Put shortly:
as §1
For the molecule `NC(=O)NC(=O)Cc1ccccc1`, the “activity change, negative = cytotoxicity” value was 15.2% (inactive).

As to `NC(=O)NNc1ccccc1`, the “activity change, negative = cytotoxicity” value was -1.58% (inactive). On the same count and under the same terms, next, `N[C@H](C(=O)O)c1ccc(O)cc1`: 20.4% [at 16.1 µM] (inactive); `Nc1ccc(S(=O)(=O)NC(=O)c2ccccc2)cc1`: -20.1% (inactive). Consider `CCN(CC)CCNC(=O)c1c(C)[nH]c(/C=C2\C(=O)Nc3ccc(F)cc32)c1C`, for which the Potency was 11.9 µM (active). As for `N[C@H]1C(O)O[C@H](CO)[C@@H](O)[C@@H]1O` (stereo not given in full), the “activity change, negative = cytotoxicity” value was -0.102% (inactive). In the case of `O=S(=O)(O)NC1CCCCC1`, the “activity change, negative = cytotoxicity” value is -1.1% (inactive). On the same count and under the same terms, the value for `OC[C@H]1O[C@@H](O[C@@H]2[C@@H](CO)O[C@](O)(CO)[C@H]2O)[C@H](O)[C@@H](O)[C@H]1O` was -4.77% (inactive); that for `CN(C)CCCO[C@@H]1[C@H]2OC(C)(C)O[C@H]2O[C@@H]1C(O)CO` (stereo not given in full) was 2.33% (inactive). Same read-out and setting: the value for `CNCCCC1c2ccccc2C=Cc2ccccc21` was -29.4% (inactive).

Take `CSc1ccc2c(c1)N(CCC1CCCCN1C)c1ccccc1S2` (stereo not given): the Potency is 26.6 µM (active). Regarding `C[C@H]1O[C@@H](n2cc(F)c(=O)[nH]c2=O)[C@H](O)[C@@H]1O`, the “activity change, negative = cytotoxicity” value was -27.7% (inactive).

With `O=S(=O)(O)c1cc(I)c(O)c2ncccc12`, the “activity change, negative = cytotoxicity” value was 33.4% (inactive).

On to `CC1(C)OC(=O)NC1=O`, for which the “activity change, negative = cytotoxicity” value was 24.8% (inactive). The same measure, in the same setting: the value for `CCCCCCCCCCCCCCCCCCOCC(O)CO` (stereo not given) was 26.3% (inactive); that for `CC(=O)CCC(=O)O` was 31% (inactive).

With `C=CCn1c(=O)n([C@@H]2O[C@H](CO)[C@@H](O)[C@H]2O)c2nc(N)[nH]c(=O)c21`, the “activity change, negative = cytotoxicity” value was 4.27% (inactive).

For the origin of these results see PubChem BioAssay (NCATS).
